The sample as a whole holds a higher share of hits than the screen did.
TTR transcr act = activators of transthyretin transcription; activation, % at 16.7 µM; actives 1.3% (n = 92,000); SH-SY5Y TTR promoter Gaussia luciferase, luminescence; 100% = recombinant luciferase protein wells;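 active = activation above the mean of all tested compounds plus 3 SD, cut at about 9.5% in these data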;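 also: cells exposed to compounds for one day before reading; 0% = median of all test compound wells on the plate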
HuH7 TTR inh = decreases TTR transcription in HuH7 cells in activator counter-screen | AID 1117279 | actives 4% (n = 1,100) | shares compounds with TTR transcr act | inhibition, % at 16.7 µM | HuH7 TTR promoter-Gaussia luciferase reporter, luminescence;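 active = average inhibition above the solvent-only control wells' mean plus 3 SD, cut at about 15% in these data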;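 also: 0% = cells with DMSO only and 100% = cells with inhibitor control FD; inhibitors lower well luminescence so higher value means more inhibition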
TTR act confirm = confirmation of human transthyretin transcription activators; activation, % at 16.7 µM; shares compounds with TTR transcr act; SHSY5Y TTR promoter Gaussia luciferase, luminescence; 100% = purified Lucia enzyme wells, no cells; 1,100 tested, under 10 active;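 active = mean activation above a set limit taken from the earlier primary screen, cut at about 11% in these data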;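 also: 0% = DMSO-treated cells and 100% = recombinant Lucia luciferase without cells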
* marks the source's active call; other numbers are inactive results.

SMILES	TTR transcr act	others
COc1ccc(N(C(C)C(=O)NN=C2CCCCCCC2)S(C)(=O)=O)cc1 (stereo not given)	14.8*	HuH7 TTR inh=-8.6;TTR act confirm=-0.9
CC(C)NC(=O)N(C)C[C@H]1Oc2ccc(NC(=O)Cc3ccccc3)cc2C(=O)N([C@H](C)CO)C[C@@H]1C	-0.2
O=C(N[C@@H](Cc1ccccc1)C(=O)NCP(=O)(O)OC(Cc1ccccc1)C(=O)O)OCc1ccccc1 (stereo not given in full)	0.5
COc1cccc(C(=O)NOCc2ccccc2)c1OC	1.2
COc1ccc(-c2nnc(SCc3nc4ccccc4s3)n2C(C)C)cc1	-0.7
CC(=O)NC1(c2ccccc2)CCN(C(=O)N2CCOCC2)CC1	1.4
O=C(c1ccoc1)N1CCCC(N2CCN(c3cccc(C(F)(F)F)c3)CC2)C1 (stereo not given)	-0.1
Cc1ccc(C(=O)O/N=C(\c2ccccc2)c2cccnc2)cc1	0.5
Cn1cnnc1SCC(=O)Nc1ccc(F)cc1F	0.5
Cc1ccc(N(C(=O)c2snc(C(N)=O)c2N)C(C(=O)NC2CCCC2)c2ccco2)cc1 (stereo not given)	-3.1
COc1ccc(NC(=O)Nc2ccc(OC)c(OC)c2)c([N+](=O)[O-])c1	1.9
O=C(O)c1ccccc1-c1noc(-c2ccccc2F)n1	-0.5
Cc1ccc2[nH]c(=O)c3cc(C(=O)N(C)C4CCCCC4)sc3c2c1	1.0
Cc1cccc(OCC(=O)Nc2ccncc2)c1	-2.0
Nc1ccn([C@@H]2O[C@H](C(=O)N3CCSC3)[C@@H](O)[C@H]2O)c(=O)n1	-1.0
O=[N+]([O-])c1ccc(Cn2cc(-c3cccc(C(F)(F)F)c3)nn2)cc1	0.8
Cc1ccc2nc(SCC(=O)Nc3ccc(C)c(Cl)c3)nc(=O)n2c1	1.1
CCCNC(=O)COCc1cc(-c2ccc3c(c2)OCO3)on1	-0.3
O=C(NCCc1ccc(Cl)cc1)c1ccc(CS(=O)Cc2ccccc2Cl)o1 (stereo not given)	15.1*	HuH7 TTR inh=0.7;TTR act confirm=-0.2
COc1ccc(CNC(=O)/C=C/c2ccco2)cc1OC	12.6*	HuH7 TTR inh=-6.8;TTR act confirm=0.4
CCc1ccccc1NC(=O)C1CCCN1S(=O)(=O)c1ccc2c(c1)n(C)c(=O)c(=O)n2C (stereo not given)	17.6*	HuH7 TTR inh=-14.9;TTR act confirm=-0.1
O=C(CCCCCN1C(=O)[C@@H]2Cc3ccccc3CN2C1=O)Nc1cccc(F)c1	-3.1
O=C1CC(c2cccc(F)c2)c2c(c3ccccc3[nH]c2=O)O1 (stereo not given)	1.5
COc1ccc(CN(C(=O)/C=C/c2ccco2)C2CCS(=O)(=O)C2)cc1OC (stereo not given)	-0.2
COC(=O)c1ccc(Cn2ccc3ccc(-c4ccc5ccn(C(=O)c6ccc(C)cc6)c5c4)cc32)cc1	-1.2
SMILES	TTR transcr act	others
CCC(C(=O)NCc1ccccc1)n1c(-c2cccs2)nc2ccccc21 (stereo not given)	11.4*	HuH7 TTR inh=-5.9;TTR act confirm=1.5
Cc1ccc(OCC(=O)NC(=S)Nc2cccc(NC(=O)c3ccccc3)c2)cc1	-0.6
CC1CCCCN1S(=O)(=O)c1ccc(S(=O)(=O)N2CCCC2)cc1 (stereo not given)	2.4
Cc1ccc(C)c(N2CCN(C(c3ccccc3)c3nnnn3C(C)(C)C)CC2)c1 (stereo not given)	0.1
Cc1ccc(NC(=O)C2CCN(S(=O)(=O)c3cccc(C(F)(F)F)c3)CC2)nc1	0.6
COc1cccc(C(=O)C2CCCN(C(=O)c3ccc(C#CC(C)(C)O)cc3)C2)c1 (stereo not given)	0.2
Cc1nc(NS(=O)(=O)c2ccccc2)sc1C(=O)N/N=C/c1ccccc1	0.1
CCCCC(c1nnnn1C1CCCC1)N1CCN(C2CCCC2)CC1 (stereo not given)	17.0*	HuH7 TTR inh=-15.3;TTR act confirm=-0.2
CC(Sc1ccccc1)C(=O)N1CCN(S(=O)(=O)c2ccccc2F)CC1 (stereo not given)	0.5
CCOC(=O)C1CCCN(Cc2cc(Br)c(OC)cc2OC)C1 (stereo not given)	2.8
O=C(NCc1cccc(Cl)c1)c1ccc(-c2csnn2)cc1	-0.4
O=C(Cn1cnc2c(nnn2Cc2ccc(F)cc2)c1=O)NCc1ccc(F)cc1	1.2
Cc1ccc2nc(SCCC#N)nc(C)c2c1	-2.7
O=C(NC1CCCCC1)c1cccc(S(=O)(=O)N2CCOCC2)c1	2.2
CC[C@]12c3[nH]c4cc(CCC(=O)N(C)C)ccc4c3CCN1C(=O)[C@@H](CC(=O)NCc1ccc(OC)c(OC)c1)C[C@@H]2C(=O)N1CCN(C(=O)C2CC2)CC1	2.4
FC(F)(F)c1ccccc1Cn1ccc2ccc(-c3ccc4ccn(Cc5ccccc5C(F)(F)F)c4c3)cc21	18.2*	HuH7 TTR inh=-6.1;TTR act confirm=-0.4
CCc1nc2ccc(C(=O)N3CCN(C(C)=O)CC3)cn2c1N(CC)C(C)=O	1.2
C[C@@H]1CN([C@@H](C)CO)C(=O)CCCn2cc(nn2)CO[C@H]1CN(C)S(=O)(=O)c1cccc(C#N)c1	-1.5
CCCCn1c(SCc2c(C)noc2C)nc2cc(S(N)(=O)=O)ccc21	16.2*	HuH7 TTR inh=-24.2;TTR act confirm=0.2
C[C@@H]1CN([C@H](C)CO)C(=O)c2cc(Br)cnc2O[C@H]1CN(C)Cc1ccccc1F	2.1

Screening results: PubChem BioAssay, The Scripps Research Institute Molecular Screening Center
